Assay outcomes deposited in PubChem BioAssay by National Center for Advancing Translational Sciences (NCATS).
In the library only some 3.1% were active in any assay of this set; here they are far more common.
PI4K2A block – inhibitors of human PI4K2A; Q9BTU6; purified PI4K2A, ADP-Glo luminescence, 1 h; active compounds read low; activity change, negative = inhibition, % at 76.9 µM; 0.13% of 420,000 active; AID 1346378; in the data active = activity change below about -50%; inconclusive = mostly about -30% to -49%
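ADP-Glo luminescence measured ADP generated by PI4K2A enzyme (4 ug/mL before mixing) with 1.2 mM PI substrate (pre-mix) and 300 microM ATP (pre-mix). Tris pH7.5 buffer with MgCl2, Triton X-100; 1 h reaction at ambient temperature.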
GLS inhibitor – inhibitors of human glutaminase (GLS). O94925. GLS enzymatic activity, qHTS titration. Potency, µM (series often up to 45.5 µM), actives largely listed as inhibitors. 0.21% of 410,000 active. AID 624170
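Two-point fluorescence kinetic (t0, 30 min RT) for hKGA; glutamate detected via glutamate oxidase–HRP–Amplex Red. Substrate: 1 mM L-glutamine solution; buffer 45 mM KH2PO4, pH 8.2.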
GCN5L2 inh – inhibitors of human GCN5L2 histone acetyltransferase. Q92830. GCN5L2 HAT assay, ThioGlo1 CoA-SH fluorescence. Potency, µM (titrated, usually from 58.9 µM), most hits filed as inhibitors. 0.21% of 390,000 active. AID 504327
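Titration-based screen in which CoA formation is detected via maleimide probe ThioGlo1 (50uM) turning fluorescent on thiol reaction; substrates H3(1-25) 75uM and acetyl-CoA 70uM, GCN5L2 20nM, 20 min incubation at room temperature.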
VDR inh – vitamin D3 receptor (human) inhibition | VDR-SRC2-3 peptide fluorescence polarization, 2 h | Potency, µM, usual class: inhibitors | 0.93% of 400,000 active
Target sequence (P11473 whole entry, looked up): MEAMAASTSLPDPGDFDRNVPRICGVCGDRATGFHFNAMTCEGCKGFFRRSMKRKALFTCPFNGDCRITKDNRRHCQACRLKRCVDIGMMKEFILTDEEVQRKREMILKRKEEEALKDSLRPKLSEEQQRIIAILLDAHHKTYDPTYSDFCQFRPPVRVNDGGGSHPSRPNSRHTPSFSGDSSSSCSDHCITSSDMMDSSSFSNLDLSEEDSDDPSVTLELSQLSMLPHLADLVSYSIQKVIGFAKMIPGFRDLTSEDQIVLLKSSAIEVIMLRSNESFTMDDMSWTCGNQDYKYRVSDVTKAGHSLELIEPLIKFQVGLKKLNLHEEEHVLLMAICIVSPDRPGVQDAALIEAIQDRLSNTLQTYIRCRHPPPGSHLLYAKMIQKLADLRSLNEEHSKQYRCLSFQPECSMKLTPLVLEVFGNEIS
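Inhibition of the VDR/SRC2-3 peptide interaction is quantified by fluorescence polarization. Compounds (23 nl, pintool) incubate with the reagents for 2 hours at ambient room temperature.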
PLK1 PBD block – PLK1 (human) polo-box domain binding inhibition; Plk1 PBD binding of FITC phosphopeptide, fluorescence polarization; Potency, µM, actives largely listed as inhibitors; 2.8% of 360,000 active; P53350; also: series mostly up to about 57 µM; nearly all actives have a fitted effect of over 65% in size
VDR inh confirm – inhibits human vitamin D receptor, primary hit validation | shares compounds with VDR inh | VDR-coactivator inhibition assay, qHTS confirmation | Potency, µM, most hits filed as inhibitors | 89% of 840 active | AID 602199
VDR FP – blocks human VDR-coactivator binding in fluorescein assay | shares compounds with VDR inh | VDR-coactivator binding, fluorescein fluorescence polarization | Potency, µM (titrated, usually from 57.1 µM), hits mostly inhibitors | 48% of 840 active | AID 602200
VDR bla reporter – inhibits human VDR in beta-lactamase reporter cells | shares compounds with VDR inh | 23% of 840 active | VDR beta-lactamase reporter cells, FRET ratio; cells co-treated with VDR agonist LG190178 | Potency, µM (titrated, usually from 46.1 µM), most hits filed as inhibitors | AID 602202
VDR viability – cytotoxic in counter-screen for VDR inhibitors; cytotoxicity counter-screen, cell viability, qHTS; 18% of 840 active; shares compounds with VDR inh; AID 602204; Potency, µM (doses to about 48.3 µM), actives largely listed as cytotoxic; also: nearly all actives have a fitted effect of over 75% in size
A number is an active result; [ ] = remark or other dose. Unless noted, calls follow the shape of the dose curve; as a rule, active = well fitted curve in the direction sought with a large enough effect; inconclusive = small, poorly fitted or top-dose-only effect, or another doubt; inactive = no such curve, though single readings can be large; an effect the other way counts as inactive or inconclusive.

Results for Cc1nnc(NC(=O)c2nc(S(=O)(=O)Cc3ccccc3)ncc2Cl)s1 ?
PI4K2A block: inactive; GLS inhibitor: inactive; GCN5L2 inh: inactive; VDR inh: inconclusive; PLK1 PBD block: inactive; VDR inh confirm: 15.8; VDR FP: 12.6µM; VDR bla reporter: 2.31µM; VDR viability: 4.23µM

Results for COC(=O)c1cc(-c2cc(Cl)cc(Cl)c2)c(=O)n2c1CCC2 ?
PI4K2A block: inactive

Results for CC1(C)CC(=O)C(C(C2=C(O)CC(C)(C)CC2=O)c2ccc([N+](=O)[O-])cc2)C(=O)C1 (centres undefined) ?
PI4K2A block: inactive; GLS inhibitor: inactive; GCN5L2 inh: inactive; VDR inh: inconclusive; PLK1 PBD block: inactive

What do the screens show for `Cn1c(N)c(C#N)c2c(c1=S)CSC(C)(C)C2`?
PI4K2A block: inactive; GLS inhibitor: inactive; GCN5L2 inh: inactive; VDR inh: inactive; PLK1 PBD block: inactive

Results for CC(C)CC(=O)/C(=C\c1ccc(Cl)cc1Cl)n1cncn1 ?
PI4K2A block: inactive; GLS inhibitor: inactive; GCN5L2 inh: inactive; VDR inh: 4µM; PLK1 PBD block: inconclusive; VDR inh confirm: 3.8; VDR FP: inconclusive; VDR bla reporter: 16µM; VDR viability: 15µM

Results for O=C(NC1CCCCC1)C(c1ccncc1)N(Cc1ccccc1)C(=O)c1ccc(-c2ccccc2)[nH]1 (centres undefined) ?
PI4K2A block: inactive; GLS inhibitor: inactive; GCN5L2 inh: inactive; VDR inh: inactive; PLK1 PBD block: inactive

What do the screens show for `COC(=O)[C@]1(C#N)CC(=O)N(C)[C@@H]1c1ccccc1`?
PI4K2A block: inactive

What do the screens show for `c1ccc(-c2nc(-c3ccncc3)n[nH]2)nc1`?
PI4K2A block: inactive; GLS inhibitor: inactive; GCN5L2 inh: inactive; VDR inh: inactive; PLK1 PBD block: inactive

How did CC(C)CCC[C@@H](C)[C@@H]1CC[C@H]2C3=CC=C4CC(O)CC[C@]4(C)[C@H]3CC[C@@]21C (some centres undefined) do in these assays?
GCN5L2 inh: inactive; VDR inh: 28µM; VDR inh confirm: inconclusive; VDR FP: inactive; VDR bla reporter: inconclusive; VDR viability: inconclusive

Results for C=CCn1c(Sc2ncc([N+](=O)[O-])s2)n[nH]c1=O ?
PI4K2A block: inactive; GLS inhibitor: inactive; GCN5L2 inh: inconclusive; VDR inh: 28µM; PLK1 PBD block: 1.2µM; VDR inh confirm: 15; VDR FP: inconclusive; VDR bla reporter: 26µM; VDR viability: inconclusive

Results for CC(C)C[C@H](N)c1nnc(S(=O)(=O)Cc2ccc(F)cc2)o1 ?
PI4K2A block: inactive; GLS inhibitor: inactive; GCN5L2 inh: inactive; VDR inh: 31.6µM; PLK1 PBD block: inconclusive; VDR inh confirm: inconclusive; VDR FP: 20µM; VDR bla reporter: inconclusive; VDR viability: inconclusive

How did O=C(/C=C/c1ccc(O)c(O)c1)c1ccc(S(=O)(=O)N2CCCCCC2)cc1 do in these assays?
PI4K2A block: inactive; GLS inhibitor: inactive; GCN5L2 inh: inactive; VDR inh: 79.4µM; PLK1 PBD block: inactive; VDR inh confirm: 23.8; VDR FP: 25.1µM; VDR bla reporter: inactive; VDR viability: inactive

What do the screens show for `O=C1C(C2=C(O)c3ccccc3C2=O)=Nc2ccccc21`?
PI4K2A block: inactive; GLS inhibitor: inactive; GCN5L2 inh: inactive; VDR inh: 12.6µM; PLK1 PBD block: inconclusive; VDR inh confirm: 0.752; VDR FP: inconclusive; VDR bla reporter: inactive; VDR viability: inconclusive

What do the screens show for `CCOc1ccc(N=C2Sc3nc4ccc(C)cc4cc3CN2CCOC)cc1`?
PI4K2A block: inactive; GLS inhibitor: inactive; GCN5L2 inh: inactive; VDR inh: inactive; PLK1 PBD block: inactive

How did CC1(C)C=Cc2ccc(O)c(C(=O)/C=C/c3ccccc3)c2O1 do in these assays?
PI4K2A block: inactive

How did O=C(COC(=O)C12CC3CC(CC(O)(C3)C1)C2)NCc1ccco1 do in these assays?
VDR inh: inactive

What do the screens show for `Cc1ccc(NC(=O)c2nc(S(=O)(=O)Cc3ccccc3)ncc2Cl)cc1`?
PI4K2A block: inactive; GLS inhibitor: inconclusive; GCN5L2 inh: inactive; VDR inh: 25.1µM; PLK1 PBD block: inconclusive; VDR inh confirm: 18.9; VDR FP: inconclusive; VDR bla reporter: inconclusive; VDR viability: inconclusive

Results for CC(=O)Nc1ccc(S(=O)(=O)Nc2ccc(=O)n(Cc3ccc(Cl)c(Cl)c3)c2)cc1 ?
PI4K2A block: inactive; GLS inhibitor: inactive; GCN5L2 inh: inactive; VDR inh: inactive; PLK1 PBD block: inactive

How did Cc1ccc(Oc2c(C(N)=O)cc([N+](=O)[O-])cc2[N+](=O)[O-])cc1 do in these assays?
PI4K2A block: inactive; GLS inhibitor: inactive; GCN5L2 inh: inactive; VDR inh: 28µM; PLK1 PBD block: 21µM; VDR inh confirm: 11; VDR FP: 13µM; VDR bla reporter: inconclusive; VDR viability: 5.6µM

What do the screens show for `O=C(NNc1cc(Br)c(O)c(Br)c1)c1ccccc1`?
PI4K2A block: inactive; GLS inhibitor: inactive; GCN5L2 inh: inactive; VDR inh: 79µM; PLK1 PBD block: inactive; VDR inh confirm: inconclusive; VDR FP: inconclusive; VDR bla reporter: inactive; VDR viability: inactive

Results for N#Cc1c(Nc2ccccc2)s[nH]c1=O ?
PI4K2A block: inactive; GLS inhibitor: inactive; GCN5L2 inh: inactive; VDR inh: inconclusive; PLK1 PBD block: inactive; VDR inh confirm: 7.5; VDR FP: inactive; VDR bla reporter: inactive; VDR viability: inactive

What do the screens show for `O=C(CCN1C(=O)COc2ccccc21)NCCN1CCc2ccccc2C1`?
PI4K2A block: inactive; GLS inhibitor: inactive; GCN5L2 inh: inactive; VDR inh: inactive; PLK1 PBD block: inactive

Results for C#CCN1CC(N(C)CCOC(=O)c2ccc(OC)c(OC)c2)CS1(=O)=O (centres undefined) ?
PI4K2A block: inactive

What do the screens show for `C1COCCNCCOCCOCCOCCN1`?
PI4K2A block: inactive; GLS inhibitor: inactive; GCN5L2 inh: inactive; VDR inh: inconclusive; PLK1 PBD block: inactive

What do the screens show for `O=C(Nc1nnc(-c2ccccc2)s1)C1CCCN(C(=O)c2ccoc2)C1` (centres undefined)?
VDR inh: 44.7µM; VDR inh confirm: 15.8; VDR FP: 8.91µM; VDR bla reporter: inconclusive; VDR viability: inactive
